From ChEMBL document CHEMBL3988442, “University of Dundee, Small-Polar-MMV Screening Library” (2021) come the findings set out here.

The test has as its target AMP-activated protein kinase, AMPK (Homo sapiens) (UniProt P54646+O43741+P54619+Q9UGJ0+Q9Y478+Q13131+Q9UGI9). Put plainly: AMP-dependent Kinase enzyme assay. An in vitro enzyme assay that detects ADP turnover that is directly proportional to AMPK activity. This uses naive AMPK that is activated during the assay with MK-8722. It is filed as functional. The settings on record: 30 µM. Set-up: scale not given: direction of the effect not stated beside the values.
As to `CCN(CC)C(=O)c1ccn(COc2cc(C)cc(C)c2)n1`, the Percent Effect was -7.15%.

With `Cc1cc(C(=O)N2C[C@@H]3COC[C@]3(c3nnc(C4CC4)o3)C2)on1`, the Percent Effect is -3.2%.

For `COC(=O)c1ccc(N2CCN(CCN3CCOCC3)C(C)C2)cc1` (centres undefined), the Percent Effect is -5.32%.

Consider `Cc1ccc(N2CCCC(NCc3cscn3)C2)nn1` (centres undefined), for which the Percent Effect was -43.1%.

On to `Cc1noc2ncc(C(=O)N(CC3CCOC3)C3CC3)cc12` (centres undefined), for which the Percent Effect was -3.99%.

With `Cc1cnn(CC2CCCN2c2nn3cc(C)nc3s2)c1` (centres undefined), the Percent Effect was -3.44%.

Take `CCC(NC(=O)C1CCN(S(C)(=O)=O)CC1)c1ccc(OC)c(C)c1` (centres undefined): the Percent Effect came to 0.574%.

Take `CNC(=O)[C@@]12CCC3(CCN(S(C)(=O)=O)CC3)[C@@H]1CN(S(C)(=O)=O)C2`: the Percent Effect was -10.4%.

Consider `Cc1ccc(C(=O)N2CCN(CCCSCC#N)CC2)o1`, for which the Percent Effect was found to be 1.04%.

Turning to `CC(=O)N(Cc1ncc(C)o1)C1CCN(CCNC2CCCCC2)C1` (centres undefined), the Percent Effect stood at 2.29%.

Turning to `Cc1cnc(CN(C)CC2CCCN2c2cccnn2)cn1` (centres undefined), the Percent Effect is -9.07%.

On to `Cc1cnn(CC2CCCN2C(=O)c2cnc3n[nH]c(C)c3c2)c1` (centres undefined), for which the Percent Effect turned out to be 0.256%.

As to `CC(=O)c1cccc(S(=O)(=O)N2CSCC2C(=O)NCC(F)(F)F)c1` (centres undefined), the Percent Effect was found to be 7.23%.

As for `CCCN(Cc1ccccc1)Cn1nc(C)c2c(C)onc2c1=O`, the Percent Effect was -10.2%.

Take `CN1CCCC(Cc2ccnc3ccncc23)CC1` (centres undefined): the Percent Effect turned out to be 2.02%.

As to `N#Cc1ccccc1CN1C[C@@H]2CC[C@H](C1)N(Cc1cscn1)C2=O`, the Percent Effect is -3.34%.

`CSc1ncc(C(=O)N2C[C@H]3CC[C@@H]2CN(Cc2ccccc2)C3)cn1`: the Percent Effect was determined as 22.7%.

As for `N#CCSCCCN1CCCN(C(=O)c2ccccc2)CC1`, the Percent Effect amounted to 0.11%.

Consider `Cc1nn(C)c(N2CCOCC2)c1CNC(C)c1ccco1` (centres undefined), for which the Percent Effect was found to be 131%.
